# The full ranking holds about 2,900 compounds; the median of “NF-kB SEAP reporter activity, fold change vs agonist alone” is about 0.99, and the highest 2% start at about 2.6. The entries come from a sample that favours the highest values as a whole.
# How the values were obtained:
# [1] = system: RAW-Dual; assay: NF-kB SEAP reporter activity, fold change vs agonist alone; cytotoxicity flag (confluency mask): not cytotoxic; higher = enhanced NF-kB activity
# Summary of the method: (§1)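 RAW-Dual macrophages (50,000 cells/well in DMEM, 384-well plates) received 50 nL of library stock by pin tool, then a PRR agonist 1 h later, and were kept at 37 °C, 5% CO2. After 20 hours, supernatant was read for IRF by QuantiLuc luminescence and for NF-κB by QuantiBlue absorbance at 620 nm. Reporter activity is fold change over agonist-alone wells. Cytotoxic wells had IncuCyte confluency below 70% of agonist controls in both mask sets.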
# [2] = system: RAW-Dual; assay: NF-kB SEAP reporter activity, fold change vs agonist alone; higher = enhanced NF-kB activity
# Summary of the method: as §1
# [3] = system: RAW-Dual; assay: NF-kB SEAP reporter activity, fold change vs agonist alone; cytotoxicity flag (confluency mask): cytotoxic (confluency <70% of control); higher = enhanced NF-kB activity
# Summary of the method: as §1
# [4] = agonist: ODN 1826 (TLR9) 0.5 ug/mL
# [5] = agonist: Pam2CSK4 (TLR2/6) 0.1 ug/mL
# [6] = agonist: Pam3CSK4 (TLR2/1) 0.1 ug/mL
# [7] = library stock concentration (final ~1000-fold dilution): 10 mM, cytotoxicity flag (confluency mask): not cytotoxic, agonist: MPLA (TLR4) […]
# [8] = library stock concentration (final ~1000-fold dilution): 10 mM, cytotoxicity flag (confluency mask): not cytotoxic, agonist: Imiquimod (TLR7) […]
# [9] = library stock concentration (final ~1000-fold dilution): 10 mM, cytotoxicity flag (confluency mask): cytotoxic (confluency <70% of control), agonist: Imiquimod (TLR7) […]
# [10] = library stock concentration (final ~1000-fold dilution): 10 mM, cytotoxicity flag (confluency mask): cytotoxic (confluency <70% of control), agonist: MPLA (TLR4) […]
structure (smiles),measurement,setting,value
COc1ccc2c(-c3ccc(O)c(C)c3)ccnc2c1 (library stock concentration (final ~1000-fold dilution): .1 mM),NF-kB SEAP reporter activity,[1]; agonist: LPS (TLR4) 0.1 ug/mL,1.1
same,NF-kB SEAP reporter activity,[1]; [4],1.07
same,NF-kB SEAP reporter activity,[1]; [5],0.664
same,NF-kB SEAP reporter activity,[1]; [6],0.85
CC(NCc1ccc(OCc2cccc(F)c2)cc1)C(N)=O (stereo not given),NF-kB SEAP reporter activity,[2]; [7],1.07
CC(NCc1ccc(OCc2cccc(F)c2)cc1)C(N)=O (stereo not given) (library stock concentration (final ~1000-fold dilution): 10 mM),NF-kB SEAP reporter activity,[1]; agonist: LPS (TLR4) 0.1 ug/mL,1.32
same,NF-kB SEAP reporter activity,[1]; [4],0.933
same,NF-kB SEAP reporter activity,[1]; [5],1.16
same,NF-kB SEAP reporter activity,[1]; [6],0.745
Nc1cc(C(F)(F)F)c(-c2cc(N3CCOCC3)nc(N3CCOCC3)n2)cn1 (library stock concentration (final ~1000-fold dilution): 10 mM),NF-kB SEAP reporter activity,[1]; agonist: LPS (TLR4) 0.1 ug/mL,2.59
same,NF-kB SEAP reporter activity,[1]; [4],2.07
same,NF-kB SEAP reporter activity,[1]; [5],1.49
same,NF-kB SEAP reporter activity,[1]; [6],0.904
Nc1cc(C(F)(F)F)c(-c2cc(N3CCOCC3)nc(N3CCOCC3)n2)cn1,NF-kB SEAP reporter activity,[2]; [8],1.71
same,NF-kB SEAP reporter activity,[2]; [7],1.63
FC(F)c1nc2ccccc2n1-c1nc(N2CCOCC2)nc(N2CCOCC2)n1 (library stock concentration (final ~1000-fold dilution): 10 mM),NF-kB SEAP reporter activity,[1]; agonist: LPS (TLR4) 0.1 ug/mL,2.13
same,NF-kB SEAP reporter activity,[1]; [4],0.832
same,NF-kB SEAP reporter activity,[1]; [5],0.936
same,NF-kB SEAP reporter activity,[1]; [6],0.767
FC(F)c1nc2ccccc2n1-c1nc(N2CCOCC2)nc(N2CCOCC2)n1,NF-kB SEAP reporter activity,[2]; [8],1.77
same,NF-kB SEAP reporter activity,[2]; [7],1.32
Nc1cc(C(F)(F)F)c(-c2nc(N3CCOCC3)nc(N3CCOCC3)n2)cn1,NF-kB SEAP reporter activity,[2]; [8],0.783
same,NF-kB SEAP reporter activity,[2]; [7],1.11
Nc1cc(C(F)(F)F)c(-c2nc(N3CCOCC3)nc(N3CCOCC3)n2)cn1 (library stock concentration (final ~1000-fold dilution): 10 mM),NF-kB SEAP reporter activity,[1]; agonist: LPS (TLR4) 0.1 ug/mL,0.943
same,NF-kB SEAP reporter activity,[1]; [4],0.711
same,NF-kB SEAP reporter activity,[1]; [5],0.402
same,NF-kB SEAP reporter activity,[1]; [6],0.503
COc1cc2ncnc(Nc3ccc(F)c(Cl)c3)c2cc1OCCCN1CCOCC1.Cl,NF-kB SEAP reporter activity,[2]; [7],1.29
COc1cc2ncnc(Nc3ccc(F)c(Cl)c3)c2cc1OCCCN1CCOCC1.Cl (library stock concentration (final ~1000-fold dilution): 10 mM),NF-kB SEAP reporter activity,[1]; agonist: LPS (TLR4) 0.1 ug/mL,1.23
same,NF-kB SEAP reporter activity,[1]; [4],0.277
same,NF-kB SEAP reporter activity,[1]; [5],0.967
same,NF-kB SEAP reporter activity,[1]; [6],0.737
CN1CCN(Cc2ccc(Nc3ncc(Cl)c(Nc4ccccc4S(=O)(=O)N(C)C)n3)cc2)CC1,NF-kB SEAP reporter activity,"[2]; library stock concentration (final ~1000-fold dilution): 2 mM, cytotoxicity flag (confluency mask): cytotoxic (confluency <70% of control), agonist: Imiquimod (TLR7) […]",1.37
same,NF-kB SEAP reporter activity,"[2]; library stock concentration (final ~1000-fold dilution): 2 mM, cytotoxicity flag (confluency mask): cytotoxic (confluency <70% of control), agonist: MPLA (TLR4) […]",0.961
CN1CCN(Cc2ccc(Nc3ncc(Cl)c(Nc4ccccc4S(=O)(=O)N(C)C)n3)cc2)CC1 (library stock concentration (final ~1000-fold dilution): 2 mM),NF-kB SEAP reporter activity,[3]; agonist: LPS (TLR4) 0.1 ug/mL,0.331
same,NF-kB SEAP reporter activity,[3]; [4],1.3
same,NF-kB SEAP reporter activity,[3]; [5],0.245
same,NF-kB SEAP reporter activity,[3]; [6],1.08
CN1C(=O)c2sccc2N(C)c2nc(Nc3ccc(S(N)(=O)=O)cc3)ncc21,NF-kB SEAP reporter activity,[2]; [8],1.86
same,NF-kB SEAP reporter activity,[2]; [7],2.45
Nc1nc(Nc2ccc(S(N)(=O)=O)cc2)nn1C(=O)c1c(F)cccc1F (library stock concentration (final ~1000-fold dilution): 10 mM),NF-kB SEAP reporter activity,[3]; agonist: LPS (TLR4) 0.1 ug/mL,0.637
same,NF-kB SEAP reporter activity,[3]; [4],1.29
same,NF-kB SEAP reporter activity,[3]; [5],0.632
same,NF-kB SEAP reporter activity,[3]; [6],0.864
Nc1nc(Nc2ccc(S(N)(=O)=O)cc2)nn1C(=O)c1c(F)cccc1F,NF-kB SEAP reporter activity,[2]; [9],1.97
same,NF-kB SEAP reporter activity,[2]; [10],1.36
CN1C(=O)c2sccc2N(C)c2nc(Nc3ccc(S(N)(=O)=O)cc3)ncc21 (library stock concentration (final ~1000-fold dilution): 10 mM),NF-kB SEAP reporter activity,[1]; agonist: LPS (TLR4) 0.1 ug/mL,5.75
same,NF-kB SEAP reporter activity,[1]; [4],3.02
same,NF-kB SEAP reporter activity,[1]; [5],1.22
same,NF-kB SEAP reporter activity,[1]; [6],2.56
COC(=O)c1ccc(O)c(O)c1 (library stock concentration (final ~1000-fold dilution): 10 mM),NF-kB SEAP reporter activity,[1]; agonist: LPS (TLR4) 0.1 ug/mL,0.81
same,NF-kB SEAP reporter activity,[1]; [4],0.654
same,NF-kB SEAP reporter activity,[1]; [5],0.603
same,NF-kB SEAP reporter activity,[1]; [6],0.553
COC(=O)c1ccc(O)c(O)c1,NF-kB SEAP reporter activity,[2]; [8],0.731
same,NF-kB SEAP reporter activity,[2]; [7],1.17
Cn1cc(C2=C(c3ccc(Cl)cc3Cl)C(=O)NC2=O)c2ccccc21 (library stock concentration (final ~1000-fold dilution): 10 mM),NF-kB SEAP reporter activity,[1]; agonist: LPS (TLR4) 0.1 ug/mL,3.23
same,NF-kB SEAP reporter activity,[1]; [4],2.04
same,NF-kB SEAP reporter activity,[1]; [5],1.49
same,NF-kB SEAP reporter activity,[1]; [6],2.34
CS(=O)(=O)O.Cn1cc(C2=C(c3cn(CCCSC(=N)N)c4ccccc34)C(=O)NC2=O)c2ccccc21,NF-kB SEAP reporter activity,[2]; [9],0.13
same,NF-kB SEAP reporter activity,[2]; [10],0.222
Cn1cc(C2=C(c3cccc(N)c3)C(=O)NC2=O)c2ccccc21 (library stock concentration (final ~1000-fold dilution): 10 mM),NF-kB SEAP reporter activity,[1]; agonist: LPS (TLR4) 0.1 ug/mL,1.83
same,NF-kB SEAP reporter activity,[1]; [4],2.18
same,NF-kB SEAP reporter activity,[1]; [5],1.59
same,NF-kB SEAP reporter activity,[1]; [6],2.2
CS(=O)(=O)O.Cn1cc(C2=C(c3cn(CCCSC(=N)N)c4ccccc34)C(=O)NC2=O)c2ccccc21 (library stock concentration (final ~1000-fold dilution): 10 mM),NF-kB SEAP reporter activity,[3]; agonist: LPS (TLR4) 0.1 ug/mL,0.173
same,NF-kB SEAP reporter activity,[3]; [4],0.185
same,NF-kB SEAP reporter activity,[3]; [5],0.0599
same,NF-kB SEAP reporter activity,[3]; [6],0.138
Cn1cc(C2=C(c3ccc(Cl)cc3Cl)C(=O)NC2=O)c2ccccc21,NF-kB SEAP reporter activity,[2]; [8],1.58
same,NF-kB SEAP reporter activity,[2]; [7],1.99
Cn1cc(C2=C(c3cccc(N)c3)C(=O)NC2=O)c2ccccc21,NF-kB SEAP reporter activity,[2]; [8],1.55
same,NF-kB SEAP reporter activity,[2]; [7],1.7
COc1cc2c3cc1Oc1c(OC)c(OC)cc4c1C(Cc1ccc(O)c(c1)Oc1ccc(cc1)CC3N(C)CC2)N(C)CC4.Cl.Cl (stereo not given),NF-kB SEAP reporter activity,[2]; [8],0.379
same,NF-kB SEAP reporter activity,[2]; [7],1.37
COc1cc2c3cc1Oc1c(OC)c(OC)cc4c1C(Cc1ccc(O)c(c1)Oc1ccc(cc1)CC3N(C)CC2)N(C)CC4.Cl.Cl (stereo not given) (library stock concentration (final ~1000-fold dilution): 10 mM),NF-kB SEAP reporter activity,[1]; agonist: LPS (TLR4) 0.1 ug/mL,1.44
same,NF-kB SEAP reporter activity,[1]; [4],0.2
same,NF-kB SEAP reporter activity,[1]; [5],1.08
same,NF-kB SEAP reporter activity,[1]; [6],1.19

# Source: the supplement of paper PMC10037445
